Screening results from PubChem.
In the library only some 3.6% were active in any assay of this set; here they are far more common.
VDR inh: vitamin D3 receptor (human) inhibition. Potency, µM, for the others: max response, negative = inhibition, actives largely listed as inhibitors. AID 504847. VDR-SRC2-3 peptide fluorescence polarization, 2 h. actives 0.93% (n = 400,000). P11473; note: potency is the fitted concentration of half-maximal effect; % is set by controls: 0 for no effect and ±100 for the full control effect
Target sequence (P11473 whole entry, looked up): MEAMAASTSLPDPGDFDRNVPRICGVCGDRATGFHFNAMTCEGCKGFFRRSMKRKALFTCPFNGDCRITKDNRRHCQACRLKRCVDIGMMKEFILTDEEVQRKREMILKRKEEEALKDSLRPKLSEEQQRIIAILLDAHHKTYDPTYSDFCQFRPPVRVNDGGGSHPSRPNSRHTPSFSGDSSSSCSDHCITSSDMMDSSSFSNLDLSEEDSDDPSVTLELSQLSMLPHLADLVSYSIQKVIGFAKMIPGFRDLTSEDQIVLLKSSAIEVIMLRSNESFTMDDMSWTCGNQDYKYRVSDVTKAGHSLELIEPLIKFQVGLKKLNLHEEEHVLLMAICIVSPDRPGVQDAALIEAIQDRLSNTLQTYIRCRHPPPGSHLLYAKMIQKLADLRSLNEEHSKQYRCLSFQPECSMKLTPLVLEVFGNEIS
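Measured by FP: displacement of SRC2-3 coactivator peptide from VDR by library compounds, following a two-hour ambient incubation.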
PLK1 PBD block: PLK1 (human) polo-box domain binding inhibition; Plk1 PBD binding of FITC phosphopeptide, fluorescence polarization; Potency, µM, for inactives: max response, negative = inhibition, actives largely listed as inhibitors; actives 2.8% (n = 360,000); AID 720504; note: potency is the fitted concentration of half-maximal effect; series mostly up to about 57 µM; % is set by controls: 0 for no effect and ±100 for the full control effect; nearly all actives have a fitted effect of over 65% in size
Rango release inh: inhibitors of RanGTP-induced Rango-importin beta complex dissociation | O95149+P62826 | Biochemical FRET Rango-importin beta, RanGTP-induced dissociation | Potency, µM (highest dose often 46.1 µM), for inactives: at the top dose activity change, negative = inhibition | actives 0.071% (n = 340,000) | AID 540253; calls by dose curve; note: potency is the fitted concentration of half-maximal effect; % of control where 0% means no effect; nearly all actives have a fitted effect of over 45% in size
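Rango (0.1 uM)–importin beta (0.25 uM) complex; RanGTP-RCC1 trigger; 45 min RT; CFP/YFP FRET read.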
KAT2A inh: GCN5L2 (KAT2A) acetyltransferase inhibition. Q92830. GCN5L2 HAT assay, ThioGlo1 CoA-SH fluorescence. Potency, µM (highest dose often 58.9 µM), without a hit: top-dose activity change, negative = inhibition, hits mostly inhibitors. actives 0.21% (n = 390,000). AID 504327; note: potency is the fitted concentration of half-maximal effect; % is set by controls: 0 for no effect and ±100 for the full control effect
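Enzyme at 20nM final was mixed with library compounds for 15 min at room temperature. Peptide H3(1-25) at 75uM, acetyl-CoA at 70uM and ThioGlo1 at 50uM were then added. Plates were read immediately and after 20 min (Ex340nm/Em540nm).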
Rango complex inh: inhibitors of Rango-importin beta complex formation; Potency, µM (doses to about 92.2 µM), for the others: at the highest dose inhibition of complex formation; Q14974; Rango CFP/YFP FRET sensor + importin beta, 45 min; actives 0.031% (n = 340,000); calls by dose curve;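 note: potency is the fitted concentration of half-maximal effect; 0% = DMSO wells and 100% = buffer wells lacking importin beta; nearly all actives have a fitted effect of over 15% in size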
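Inhibition scored from the CFP 486 nm/YFP 530 nm FRET ratio 45 min after adding 0.125 microM importin beta to 50 nM Rango biosensor preincubated 5 min with compound (room temperature, PBS with DTT, Tween-20, BSA). No-importin wells as positive control.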
PI5P4K alpha inh: blocks human PI5P4K alpha kinase activity | P48426 | PI5P4Kalpha enzyme, ADP-Glo luminescence, 60 min; stronger effect = lower value | max response, % | actives 1.2% (n = 330,000) | AID 652105; active = max response of -50% or lower; inconclusive = between -30% and -50%; inactive = -30% or higher; note: value at the top dose of about 77 µM; % is set by controls: 0 for no effect and ±100 for the full control effect
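PI5P4Kalpha ADP-Glo assay; 5 microM ATP final; 60 min RT reaction; HEPES pH 7.4/EGTA/CHAPS, 5% DMSO; controls lacking substrate or enzyme; luminescent end-point.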
An asterisk follows results filed as active; u = inconclusive; x = not tested or not shown; ! = not confirmed by another sample. Unless noted, calls come from the whole dose curve; as a rule, active = well fitted curve in the direction sought with a large enough effect; inconclusive = small, poorly fitted or top-dose-only effect, or another doubt; inactive = no such curve, though single readings can be large; an effect the other way counts as inactive or inconclusive.

SMILES	VDR inh	PLK1 PBD block	Rango release inh	KAT2A inh	Rango complex inh	PI5P4K alpha inh
CN=C1S/C(=C\c2ccc(O)c(Br)c2)C(=O)N1C	-10%	-19%	u	-2%	u	-79*
CCOC(=O)c1c(NC(=O)CCc2ccc(CC)o2)sc(C)c1C	-26%	27µM*	0%	1%	1%	-5
CCN(CC)c1ccc(/C=C(\C#N)c2ccccn2)cc1	-16%	-7%	u	-8%	u	-6
O=C(N/N=C/c1ccc(O)c(O)c1O)/C(=C/c1ccc([N+](=O)[O-])cc1)NC(=O)c1ccccc1	u	9.5µM*	1%	-5%	-4%	-86*
Cc1cccc(OCCSc2nc3ccc(NC(=O)c4cccs4)cc3s2)c1	7%	x	x	-5%	x	x
CCCc1cc(=O)[nH]c2nnc(SCC(=O)Nc3nccs3)n12	11%	-2%	9%	0%	-2%	-6
CCCn1nc(NS(=O)(=O)c2ccccc2)c2cc3ccccc3nc21	10%	-2%	-3%	-5%	2%	x
O=C1NC(=Nc2ccc(O)cc2)S/C1=C/c1ccco1	5%	-11%	1%	-4%	-5%	u
CC1=NN(C(=O)c2c(Br)cnn2C)C(O)(C(F)(F)F)C1 (stereo unspecified)	-14%	11µM*	7%	-5%	u	-26
Cc1ccc(OCCn2cc(C(=S)N3CCCC3)c3ccccc32)cc1C	-15%	3µM*	-7%	4%	0%	u
CC(C)(C)NC(=O)C(c1ccc(F)cc1)N(CCc1ccccc1)C(=O)c1ccn[nH]1 (stereo unspecified)	-6%	27µM*	-2%	-6%	1%	u
COC(=O)c1ccc(Oc2cc(C)nc(NCc3ccccc3)n2)cc1	-16%	0%	-9%	3%	1%	1
Cc1ccc(Cl)cc1NC(=O)Nc1cccc(OCc2cc(=O)n3ccccc3n2)c1	8%	x	x	-21%	x	x
CCOc1ccccc1NC(=O)c1nn(-c2ccc(OC)cc2)c(=O)c2c1c1ccccc1n2C	-1%	x	x	-6%	x	x
CSc1ncc(CN2CCN(C3CCCCC3)C(CCO)C2)cn1 (stereo unspecified)	11%	-2%	15%	14µM*	-1%	2
Cc1cc(C)c2nc(N3CCCN(C(=O)c4ccco4)CC3)c(C#N)cc2c1	79µM*	u	u	-12%	u	u
S=c1[nH]c2cc3ccccc3cc2[nH]1	-8%	30µM*	18%	-29%	0%	-4
Cc1cccc2c1-c1sc(C(=O)N(C)c3cccc(Cl)c3)cc1CO2	-12%	x	x	-12%	x	x
Cn1c(=O)c(=O)n(C)c2cc(S(=O)(=O)CCC(=O)Nc3ccc(F)cc3)ccc21	-3%	4%	-1%	1.3µM*!	0%	-4
CCCCOc1ccc(C2=NC(c3ccncc3)=Nc3ccc(OCC)cc3N2)cc1	17%	x	x	-16%	x	x
COCCc1ncc(CN2CCC(C(=O)Nc3cccc(-c4cscn4)c3)CC2)cn1	-28%	19µM*	5%	-1%	1%	-6
CC1CCCN(c2nc3c(-c4ccc(Cl)cc4)nnn3c3ccccc23)C1 (stereo unspecified)	10%	x	x	-2%	x	x
O=C(O)[C@H](O)[C@@H](O)[C@H](O)[C@H](O)CO	-9%	x	x	34%	x	x
Cc1noc(NS(=O)(=O)c2ccc(NC(=O)CSc3nc4c(cc3C#N)CCCC4)cc2)c1C	-12%	u	0%	-8%	-2%	1
CCn1c2ccccc2c2cc(/C=N/n3c(-c4cc(C)[nH]n4)n[nH]c3=S)ccc21	-2%	-27%	-8%	-20%	1%	-60*
SMILES	VDR inh	PLK1 PBD block	Rango release inh	KAT2A inh	Rango complex inh	PI5P4K alpha inh
CC(OCCN1CCCC1)(c1ccc(F)cc1)c1ccc(F)cc1	u	30µM*	-6%	3%	0%	-5
CC(C)Cn1c(=O)c2sccc2n2c(CCCC(=O)NCC(C)c3ccccc3)nnc12 (stereo unspecified)	17%	x	x	-8%	x	x
Cc1cc(C)c(SSc2nnnn2-c2ccccc2)c(C)c1	x	3µM*	x	x	x	-80*
Cc1ccc(C)c(OCCn2cc(/C=C(\C#N)C(=O)NCc3cccs3)c3ccccc32)c1	9%	-2%	-10%	-5%	u	2
COc1ccc2c(c1)CCc1c(C(=O)Nc3ccc(F)c(Cl)c3)noc1-2	-15%	x	x	3%	x	x
O=C(NCCN1C(=O)S/C(=C/c2cccnc2)C1=O)c1cccs1	-5%	-9%	-14%	1%	u	-9
COC(=O)CCC(=O)Nc1sc(C)c(C)c1C(N)=O	50µM*	4.7µM*	41%	-8%	-1%	-27
Cc1ccc(-c2csc3ncn(CC(=O)N4CCOCC4)c(=O)c23)cc1C	-1%	30µM*	24%	0%	1%	4
CCCc1cc(=O)oc2cc(OCC(=O)NCC3CCC(C(=O)O)CC3)ccc12 (stereo unspecified)	5%	-6%	-6%	u	-3%	-6
O=C1NC(=O)C(c2ccc(Cl)cc2Cl)N1 (stereo unspecified)	-3%	-3%	1%	x	0%	-2
CCN1CCN(C(=S)c2ccc(Br)cc2)CC1	u	8.4µM*	0%	-1%	-1%	x
COc1ccc2o/c(=N\O)c(C(=O)Nc3ccccc3OC)cc2c1	-11%	0%	-5%	u	5%	0
CCNc1nc2c(c(=O)n(C)c(=O)n2C)n1CCCc1ccccc1	u	3.4µM*	9%	0%	-1%	u
CC12CCC(c3c1nc1ccccc1[n+]3[O-])C2(C)C (stereo unspecified)	71µM*	19µM*	15%	-3%	0%	-20
CN1CCN(C(c2ccc(Cl)cc2)c2cc(Cl)c3cccnc3c2O)CC1 (stereo unspecified)	45µM*	2.4µM*	2%	-6%	2%	-62*
CC1=CC(C)(C)Nc2ccc(OC(=O)c3ccco3)cc21	-10%	-8%	-7%	-3%	-6%	x
CC(=O)c1cnc2c(-c3ccc(Cl)cc3)cnn2c1C	-7%	30µM*	-3%	-8%	0%	10
N#C/C(=C\c1cn(CCOc2ccccc2F)c2ccccc12)C(=O)NCc1cccs1	-12%	12%	5.8µM*	2%	u	7
